Results from the supplement of paper PMC11732987, “Enantioselective OTUD7B fragment discovery through chemoproteomics screening and high-throughput optimisation” (Communications Chemistry, 2025).

Key:
Test in all cases: log2 ratio of Biotin-Ahx-Ub-VS probe labelling (fragment/DMSO); higher = less target engagement (more negative = stronger competition), active = hit call of the paper (q ≤ 0.05, log2 ratio ≤ -1)
Conditions in all cases: compound concentration: 200 uM; treatment time: 3 h
[1] = biological target: USP34 (UniProt Q70CQ2)
Method in brief: (§1)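 HEK293T lysate in Tris/CHAPS/IGEPAL buffer with protease inhibitors (495 µg per sample) was given fragment at 200 µM or vehicle for 3 h, in triplicate. It then received Biotin-Ahx-Ub-VS at 0.5 µM final for 1 h. Labelled DUBs were NeutrAvidin-enriched, digested with LysC and trypsin, and run by diaPASEF LC-MS/MS. Values are average log2 fragment/vehicle ratios by unpaired t-test on global-median-normalised Spectronaut quantities of proteins with ≥2 unique peptides.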

[2] = biological target: T1, USP36 (UniProt Q9P275)
T1 sequence (whole entry): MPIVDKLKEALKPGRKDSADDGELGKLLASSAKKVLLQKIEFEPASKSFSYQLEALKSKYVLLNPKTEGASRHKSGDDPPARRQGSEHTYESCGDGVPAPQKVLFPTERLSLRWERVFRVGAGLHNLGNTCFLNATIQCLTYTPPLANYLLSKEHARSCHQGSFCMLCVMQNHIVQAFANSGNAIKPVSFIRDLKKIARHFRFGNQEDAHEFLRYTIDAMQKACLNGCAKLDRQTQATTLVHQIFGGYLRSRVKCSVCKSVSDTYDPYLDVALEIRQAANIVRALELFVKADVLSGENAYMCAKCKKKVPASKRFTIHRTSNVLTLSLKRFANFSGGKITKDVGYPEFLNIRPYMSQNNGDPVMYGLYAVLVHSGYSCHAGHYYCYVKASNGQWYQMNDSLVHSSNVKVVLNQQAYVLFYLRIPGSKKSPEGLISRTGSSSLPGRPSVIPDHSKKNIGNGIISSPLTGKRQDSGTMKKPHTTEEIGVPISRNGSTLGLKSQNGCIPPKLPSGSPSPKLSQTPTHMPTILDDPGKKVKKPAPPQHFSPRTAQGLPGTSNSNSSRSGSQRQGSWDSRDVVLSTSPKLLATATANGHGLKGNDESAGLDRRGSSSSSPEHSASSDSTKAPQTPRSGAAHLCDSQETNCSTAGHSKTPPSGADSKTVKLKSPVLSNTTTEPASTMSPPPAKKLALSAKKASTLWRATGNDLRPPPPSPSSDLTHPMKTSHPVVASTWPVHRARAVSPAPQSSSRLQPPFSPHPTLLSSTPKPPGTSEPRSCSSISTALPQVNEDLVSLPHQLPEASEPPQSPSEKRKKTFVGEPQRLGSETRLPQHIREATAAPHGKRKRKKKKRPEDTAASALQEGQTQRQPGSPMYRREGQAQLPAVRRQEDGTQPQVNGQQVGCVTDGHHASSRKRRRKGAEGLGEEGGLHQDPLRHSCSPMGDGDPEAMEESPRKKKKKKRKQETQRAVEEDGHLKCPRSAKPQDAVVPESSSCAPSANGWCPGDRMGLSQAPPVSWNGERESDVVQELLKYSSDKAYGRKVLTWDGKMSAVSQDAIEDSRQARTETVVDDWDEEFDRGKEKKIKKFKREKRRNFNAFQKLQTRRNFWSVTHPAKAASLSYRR
Method in brief: as §1

[3] = biological target: T2, USP38 (UniProt Q8NB14)
T2 sequence (whole entry): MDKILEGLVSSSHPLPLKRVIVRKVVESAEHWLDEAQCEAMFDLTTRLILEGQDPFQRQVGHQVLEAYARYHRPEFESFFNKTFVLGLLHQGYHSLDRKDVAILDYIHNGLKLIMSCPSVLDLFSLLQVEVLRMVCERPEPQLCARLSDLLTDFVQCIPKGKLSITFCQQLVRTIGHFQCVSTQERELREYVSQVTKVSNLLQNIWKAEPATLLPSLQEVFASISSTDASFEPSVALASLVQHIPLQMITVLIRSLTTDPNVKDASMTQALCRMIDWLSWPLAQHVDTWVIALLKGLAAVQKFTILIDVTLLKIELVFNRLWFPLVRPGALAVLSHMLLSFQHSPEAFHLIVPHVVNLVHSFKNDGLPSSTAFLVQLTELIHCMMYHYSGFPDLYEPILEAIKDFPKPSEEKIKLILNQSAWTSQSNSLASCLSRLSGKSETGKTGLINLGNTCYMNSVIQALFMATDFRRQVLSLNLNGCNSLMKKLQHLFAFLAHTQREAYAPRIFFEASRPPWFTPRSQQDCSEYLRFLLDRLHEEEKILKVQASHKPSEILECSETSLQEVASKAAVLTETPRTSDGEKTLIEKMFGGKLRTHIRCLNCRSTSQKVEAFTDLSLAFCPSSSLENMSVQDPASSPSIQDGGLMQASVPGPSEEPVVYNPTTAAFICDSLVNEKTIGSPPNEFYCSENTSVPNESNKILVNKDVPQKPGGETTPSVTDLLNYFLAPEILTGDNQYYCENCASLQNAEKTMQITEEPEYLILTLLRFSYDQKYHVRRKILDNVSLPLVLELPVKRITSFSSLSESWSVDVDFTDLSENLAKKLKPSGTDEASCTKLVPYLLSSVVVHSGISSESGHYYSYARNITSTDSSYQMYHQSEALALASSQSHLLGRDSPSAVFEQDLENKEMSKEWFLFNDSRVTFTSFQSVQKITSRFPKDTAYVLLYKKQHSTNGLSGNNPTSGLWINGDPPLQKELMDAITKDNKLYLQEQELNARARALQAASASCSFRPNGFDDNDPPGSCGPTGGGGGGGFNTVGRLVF
Method in brief: as §1

[4] = biological target: T3, USP39 (UniProt Q53GS9)
T3 sequence (whole entry): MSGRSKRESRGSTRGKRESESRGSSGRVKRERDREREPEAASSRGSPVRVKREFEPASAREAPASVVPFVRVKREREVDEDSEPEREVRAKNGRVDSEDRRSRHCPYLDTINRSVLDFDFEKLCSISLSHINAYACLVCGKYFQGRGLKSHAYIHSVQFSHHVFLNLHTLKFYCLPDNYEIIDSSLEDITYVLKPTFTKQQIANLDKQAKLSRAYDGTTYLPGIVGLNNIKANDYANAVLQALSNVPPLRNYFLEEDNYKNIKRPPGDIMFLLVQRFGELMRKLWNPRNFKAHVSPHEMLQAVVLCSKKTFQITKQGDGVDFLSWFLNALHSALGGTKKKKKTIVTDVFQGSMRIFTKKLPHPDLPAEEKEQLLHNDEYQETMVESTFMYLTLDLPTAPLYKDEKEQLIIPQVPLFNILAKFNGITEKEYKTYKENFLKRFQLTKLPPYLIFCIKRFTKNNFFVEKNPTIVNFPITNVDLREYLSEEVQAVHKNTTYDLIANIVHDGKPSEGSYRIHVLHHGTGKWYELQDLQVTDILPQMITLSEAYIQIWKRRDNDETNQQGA
Method in brief: as §1

[5] = biological target: T4, USP4 (UniProt Q13107)
T4 sequence (whole entry): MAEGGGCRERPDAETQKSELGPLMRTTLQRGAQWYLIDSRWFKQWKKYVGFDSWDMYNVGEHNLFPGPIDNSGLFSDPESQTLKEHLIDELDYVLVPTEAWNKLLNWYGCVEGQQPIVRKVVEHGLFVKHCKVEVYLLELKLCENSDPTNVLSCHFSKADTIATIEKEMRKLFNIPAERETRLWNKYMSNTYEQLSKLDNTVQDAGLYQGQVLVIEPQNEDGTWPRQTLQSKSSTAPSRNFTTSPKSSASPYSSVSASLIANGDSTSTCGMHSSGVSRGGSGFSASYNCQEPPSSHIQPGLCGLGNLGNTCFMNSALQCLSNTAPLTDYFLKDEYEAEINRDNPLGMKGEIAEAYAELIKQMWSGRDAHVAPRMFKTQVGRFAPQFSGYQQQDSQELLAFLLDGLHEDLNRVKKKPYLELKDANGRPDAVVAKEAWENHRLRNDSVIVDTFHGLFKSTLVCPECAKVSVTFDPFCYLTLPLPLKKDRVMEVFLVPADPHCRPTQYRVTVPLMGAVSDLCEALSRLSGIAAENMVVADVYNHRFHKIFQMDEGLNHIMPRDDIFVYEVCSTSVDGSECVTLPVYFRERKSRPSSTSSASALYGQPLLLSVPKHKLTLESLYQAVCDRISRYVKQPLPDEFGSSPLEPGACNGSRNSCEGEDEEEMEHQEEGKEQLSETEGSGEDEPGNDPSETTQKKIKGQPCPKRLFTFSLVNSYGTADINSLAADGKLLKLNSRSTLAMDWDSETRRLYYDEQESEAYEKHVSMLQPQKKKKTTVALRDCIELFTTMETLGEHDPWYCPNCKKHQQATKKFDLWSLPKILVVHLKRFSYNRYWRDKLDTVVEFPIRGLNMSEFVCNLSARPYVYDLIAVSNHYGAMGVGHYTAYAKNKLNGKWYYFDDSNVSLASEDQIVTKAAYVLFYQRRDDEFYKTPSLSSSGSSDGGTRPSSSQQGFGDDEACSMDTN
Method in brief: as §1

Measured: log2 ratio of Biotin-Ahx-Ub-VS probe labelling

Chain of USP34 (Q70CQ2 whole entry, the tested form may be a part): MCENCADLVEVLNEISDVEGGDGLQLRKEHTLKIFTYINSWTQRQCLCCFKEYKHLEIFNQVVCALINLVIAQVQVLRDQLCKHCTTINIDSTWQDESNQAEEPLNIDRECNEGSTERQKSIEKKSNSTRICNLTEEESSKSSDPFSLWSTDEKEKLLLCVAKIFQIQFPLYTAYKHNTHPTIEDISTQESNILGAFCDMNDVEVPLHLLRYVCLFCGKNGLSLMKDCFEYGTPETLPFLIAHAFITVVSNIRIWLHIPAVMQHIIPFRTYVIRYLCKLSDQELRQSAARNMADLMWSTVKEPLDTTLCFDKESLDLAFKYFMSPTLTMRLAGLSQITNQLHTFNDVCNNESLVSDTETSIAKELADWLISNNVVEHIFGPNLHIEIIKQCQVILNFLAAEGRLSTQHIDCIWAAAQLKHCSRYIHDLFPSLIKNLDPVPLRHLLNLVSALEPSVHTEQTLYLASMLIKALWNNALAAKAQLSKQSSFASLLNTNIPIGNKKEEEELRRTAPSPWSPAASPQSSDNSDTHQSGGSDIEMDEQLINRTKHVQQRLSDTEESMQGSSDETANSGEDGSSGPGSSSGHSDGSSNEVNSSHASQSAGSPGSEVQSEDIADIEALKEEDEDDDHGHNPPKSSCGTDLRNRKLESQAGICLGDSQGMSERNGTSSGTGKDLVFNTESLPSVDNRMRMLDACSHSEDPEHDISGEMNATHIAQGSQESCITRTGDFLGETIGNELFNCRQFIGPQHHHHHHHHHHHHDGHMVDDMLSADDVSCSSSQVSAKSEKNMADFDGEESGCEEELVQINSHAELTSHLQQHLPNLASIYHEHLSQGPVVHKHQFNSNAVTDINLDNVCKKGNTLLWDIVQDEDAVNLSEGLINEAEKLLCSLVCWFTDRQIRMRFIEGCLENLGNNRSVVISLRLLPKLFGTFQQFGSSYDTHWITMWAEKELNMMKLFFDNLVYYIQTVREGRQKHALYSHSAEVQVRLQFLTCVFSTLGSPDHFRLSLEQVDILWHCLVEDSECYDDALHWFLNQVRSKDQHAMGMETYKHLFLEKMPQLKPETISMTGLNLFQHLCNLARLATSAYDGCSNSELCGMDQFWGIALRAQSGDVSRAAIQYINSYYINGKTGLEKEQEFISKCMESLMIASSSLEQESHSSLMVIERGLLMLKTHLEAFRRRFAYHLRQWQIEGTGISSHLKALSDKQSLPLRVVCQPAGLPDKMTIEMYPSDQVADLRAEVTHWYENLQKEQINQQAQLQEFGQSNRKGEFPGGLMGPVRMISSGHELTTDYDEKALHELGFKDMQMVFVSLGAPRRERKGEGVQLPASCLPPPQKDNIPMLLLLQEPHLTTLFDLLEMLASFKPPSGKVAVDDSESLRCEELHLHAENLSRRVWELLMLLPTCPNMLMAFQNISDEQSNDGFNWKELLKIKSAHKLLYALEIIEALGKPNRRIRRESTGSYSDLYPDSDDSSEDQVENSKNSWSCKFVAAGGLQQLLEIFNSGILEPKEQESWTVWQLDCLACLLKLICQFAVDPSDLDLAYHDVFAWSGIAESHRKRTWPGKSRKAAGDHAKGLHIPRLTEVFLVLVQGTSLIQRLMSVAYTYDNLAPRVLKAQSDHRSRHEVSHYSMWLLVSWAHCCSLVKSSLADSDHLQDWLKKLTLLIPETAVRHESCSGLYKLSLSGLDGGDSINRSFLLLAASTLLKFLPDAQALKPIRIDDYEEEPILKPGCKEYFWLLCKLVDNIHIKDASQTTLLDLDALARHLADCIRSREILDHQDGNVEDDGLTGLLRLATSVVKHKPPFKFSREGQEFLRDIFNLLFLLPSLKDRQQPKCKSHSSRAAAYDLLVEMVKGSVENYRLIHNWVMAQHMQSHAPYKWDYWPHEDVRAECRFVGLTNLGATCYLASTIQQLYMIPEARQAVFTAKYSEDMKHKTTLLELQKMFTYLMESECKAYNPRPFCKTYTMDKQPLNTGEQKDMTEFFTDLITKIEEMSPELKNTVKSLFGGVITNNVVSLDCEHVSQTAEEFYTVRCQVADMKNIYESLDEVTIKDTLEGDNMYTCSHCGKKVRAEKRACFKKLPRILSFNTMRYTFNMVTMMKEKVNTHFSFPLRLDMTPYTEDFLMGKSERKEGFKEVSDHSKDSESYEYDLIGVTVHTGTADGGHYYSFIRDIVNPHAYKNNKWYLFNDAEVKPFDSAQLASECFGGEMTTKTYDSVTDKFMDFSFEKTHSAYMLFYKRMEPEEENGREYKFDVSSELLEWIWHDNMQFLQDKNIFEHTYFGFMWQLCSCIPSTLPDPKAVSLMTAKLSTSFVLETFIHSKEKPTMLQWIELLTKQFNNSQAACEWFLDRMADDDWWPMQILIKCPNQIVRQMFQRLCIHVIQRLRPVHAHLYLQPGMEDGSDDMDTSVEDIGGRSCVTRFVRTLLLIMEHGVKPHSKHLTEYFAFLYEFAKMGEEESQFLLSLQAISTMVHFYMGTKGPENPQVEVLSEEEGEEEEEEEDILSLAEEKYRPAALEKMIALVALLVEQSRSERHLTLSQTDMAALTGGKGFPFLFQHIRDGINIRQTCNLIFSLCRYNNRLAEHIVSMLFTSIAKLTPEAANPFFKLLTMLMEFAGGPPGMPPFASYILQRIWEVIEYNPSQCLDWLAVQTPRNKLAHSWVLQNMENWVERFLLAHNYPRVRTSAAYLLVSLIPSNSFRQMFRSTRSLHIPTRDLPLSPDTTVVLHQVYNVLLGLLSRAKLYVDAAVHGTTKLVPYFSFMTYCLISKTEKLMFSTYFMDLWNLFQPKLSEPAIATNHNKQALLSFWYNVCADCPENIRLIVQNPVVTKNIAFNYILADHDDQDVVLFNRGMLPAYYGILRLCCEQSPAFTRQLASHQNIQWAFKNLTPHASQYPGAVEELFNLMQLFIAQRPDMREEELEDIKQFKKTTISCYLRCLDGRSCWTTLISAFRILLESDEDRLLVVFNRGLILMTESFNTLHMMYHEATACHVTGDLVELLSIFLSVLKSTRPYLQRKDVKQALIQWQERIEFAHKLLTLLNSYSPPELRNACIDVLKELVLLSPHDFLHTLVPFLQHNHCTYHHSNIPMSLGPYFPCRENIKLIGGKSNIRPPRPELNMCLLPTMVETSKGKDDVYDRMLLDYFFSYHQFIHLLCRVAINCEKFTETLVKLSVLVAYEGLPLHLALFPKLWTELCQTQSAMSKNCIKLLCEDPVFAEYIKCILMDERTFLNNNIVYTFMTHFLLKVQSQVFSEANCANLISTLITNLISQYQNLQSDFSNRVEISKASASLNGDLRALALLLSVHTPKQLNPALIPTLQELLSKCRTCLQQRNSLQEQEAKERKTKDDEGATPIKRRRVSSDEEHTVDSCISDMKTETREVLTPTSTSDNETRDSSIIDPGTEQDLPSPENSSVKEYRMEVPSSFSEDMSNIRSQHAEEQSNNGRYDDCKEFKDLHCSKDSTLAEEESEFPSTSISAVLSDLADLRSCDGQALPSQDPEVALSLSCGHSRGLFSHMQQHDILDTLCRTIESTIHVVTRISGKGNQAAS

CNC(=O)C1(NC(=O)CCl)CCCCC1
inactive: [1] 0.0737 | [2] 0.00681 | [3] 0.142 | [4] 0.392 | [5] 0.249
